Source: PubChem (National Center for Advancing Translational Sciences (NCATS))
Rows were chosen to be rich in hits. Some 2.4% of all compounds tested hit in one or more screens of this group.
POLK inh – blocks human DNA polymerase kappa activity. Potency, µM (series often up to 107 µM), most hits filed as inhibitors. 400,000 compounds, 0.53% hits. Q9UBT6. purified Pol kappa, fluorescent DNA synthesis assay, 10 min
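10 nM Pol kappa was preincubated with compounds for 15 min at room temperature. Reaction started with 50 nM (final) substrate. Fluorescence read kinetically at 0 and 10 min.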
POLH inh – blocks human DNA polymerase eta activity | recombinant Pol eta, fluorescent DNA replication assay | Potency, µM (series often up to 114 µM), hits mostly inhibitors | 390,000 compounds, 1.2% hits
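Pol eta at 10 nM preincubated with compounds 15 min at room temperature; reaction started with fluorescent substrate (50 nM final) and read kinetically at 0 and 10 min.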
FEN1 inhibitor – blocks human flap endonuclease 1; Potency, µM (titrated, usually from 114 µM), usual class: inhibitors; AID 588795; 390,000 compounds, 0.35% hits; P39748; Recombinant FEN1 flap cleavage, fluorescence, 15 min; further: nearly all actives have a fitted effect of over 65% in size
Target sequence (P39748 whole entry, looked up): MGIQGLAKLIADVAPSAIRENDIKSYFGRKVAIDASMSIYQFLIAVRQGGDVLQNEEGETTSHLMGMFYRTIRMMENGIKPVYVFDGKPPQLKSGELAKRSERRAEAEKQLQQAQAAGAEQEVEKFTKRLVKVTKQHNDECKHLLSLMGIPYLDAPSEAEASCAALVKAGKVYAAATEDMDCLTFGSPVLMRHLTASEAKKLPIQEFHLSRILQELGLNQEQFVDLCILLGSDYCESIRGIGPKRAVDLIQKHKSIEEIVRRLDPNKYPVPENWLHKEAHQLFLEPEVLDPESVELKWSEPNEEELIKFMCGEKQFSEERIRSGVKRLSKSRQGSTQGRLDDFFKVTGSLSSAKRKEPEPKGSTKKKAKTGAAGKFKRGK
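Read-out was taken twice, immediately and after 15 min, following addition of 50 nM substrate to 10 nM FEN1 that had sat with test compound for 15 min at room temperature. Curves came from a four-parameter Hill model.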
Pol beta inh – inhibitors of human DNA polymerase beta; P06746; Pol beta primer extension/strand displacement, fluorescence kinetic; Potency, µM (titrated, usually from 114 µM), hits mostly inhibitors; 340,000 compounds, 1.3% hits
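Homogeneous kinetic assay of primer extension and strand displacement by 10 nM Pol beta, preincubated 15 min at room temperature with compound before 50 nM substrate (final) was added. Read at 0 and 10 min; four-parameter Hill fit.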
POLI inh – DNA polymerase iota (human) inhibition; Q9UNA4; Pol iota fluorescent replication assay, 10 min; Potency, µM (top dose mostly 115 µM), hits mostly inhibitors; 390,000 compounds, 1% hits
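Fluorescent replication assay read twice, at 0 min and 10 min after adding 50 nM (final) substrate. Enzyme (10 nM) and compounds were first incubated 15 min at room temperature; enzyme-free buffer wells were negative controls.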
PGK inhibitor – inhibitors of T. brucei phosphoglycerate kinase; PGK/GAPDH coupled, Kinase-Glo luminescence, 60 min; P07378; 380,000 compounds, 0.043% hits; Potency, µM (doses to about 57.5 µM), actives largely listed as inhibitors; further: nearly all actives have a fitted effect of over 60% in size
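Recombinant glycosomal PGK reaction used 1,3-bisphosphoglycerate generated in-well by GAPDH (100nM final) in 100mM TEA pH 7.6, 5mM MgCl2, 0.01% Tween-20. After 60 minutes at room temperature, ATP was read by Kinase-Glo Plus luminescence end-point.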
Hits are given with their value; n = inactive; u = inconclusive; x = not tested or not shown; [ ] = another dose, or the depositor's remark. The call rests on the fitted dose curve; in most records, active means well fitted curve in the direction sought with a large enough effect; inconclusive means small, poorly fitted or top-dose-only effect, or another doubt; inactive means no such curve, though single readings can be large; an effect the other way counts as inactive or inconclusive.

SMILES	POLK inh	POLH inh	FEN1 inhibitor	Pol beta inh	POLI inh	PGK inhibitor
Cc1ccc(C(=O)N2CCCCC2)cc1NC(=O)c1nsc2ccccc12	n	n	n	u	n	n
CC1=NN(c2ccccc2)C(=O)/C1=C\c1ccc(Br)s1	n	89µM	u	n	u	n
CC1=C(C(=O)OCC2CCCCC2)C(c2ccc(Cl)cc2)CC(=O)N1 (configuration not stated)	n	u	n	n	n	n
O=C1C(Cl)=C(N2CCN(c3ccccc3[N+](=O)[O-])CC2)C(=O)c2ccccc21	n	u	n	n	7.9µM	n
COc1ccc(OC)c(NC(=O)c2cc(-c3ccc(C)cc3O)n[nH]2)c1	n	n	n	u	n	n
Cc1ccc(-n2c(SCC(N)=O)nnc2-c2cccnc2)c(C)c1	n	n	n	n	n	n
Cc1ccc2c(c1)C(=O)OC(C(=O)Nc1ccc(C(=O)O)cc1)C2 (configuration not stated)	n	n	n	n	89µM	n
CCCCCN(CCCCC)c1ccc(/C=C/c2ccnc3ccccc23)cc1	n	x	n	x	n	x
COc1ccc(OC)c(NC(=O)c2cc(-c3cc(C)ccc3O)n[nH]2)c1	n	n	n	n	25µM	n
COCc1cc(O)c(O)c(O)c1-c1c(COC)cc(O)c(O)c1O	0.212µM	x	1.58µM	x	2.82µM	x
CCOC(=O)c1c(NC(C)=O)sc2c(O)cccc12	n	n	n	n	n	n
COc1ccc(/C=N/NC(=O)c2cccnc2)cc1CN1CCCc2ccccc21	n	n	u	n	n	n
COc1ccc([N+](=O)[O-])cc1C(=O)Nc1ccc(Cc2ccncc2)cc1	n	n	n	11µM	n	n
CCN(CC)CC#CCOC(=O)[C@@](O)(c1ccccc1)C1CCCCC1	n[12 µM]	x	x	x	x	x
CN(CC(=O)Nc1ccc(Cl)c(C(F)(F)F)c1)C(=O)Cn1cc([N+](=O)[O-])ccc1=O	n	79µM	n	x	n	n
Cc1ccc(C2(SCC(N)C(=O)O)c3ccccc3-c3ccccc32)cc1 (configuration not stated)	u	22µM	n	x	u	n
N#Cc1c([N+](=O)[O-])cc([N+](=O)[O-])cc1S(=O)(=O)Cc1ccccc1	n	u	79µM	x	u	n
Nc1ncc(S(=O)(=O)NCc2cccc(Cl)c2)cn1	n	n	n	n	n	n
Cc1cc(NC(=O)N2CCC(CN3CCCCCC3)CC2)ccc1Br	n	n	n	n	n	n
CCc1c(C)sc2c1CCN(Cc1ccccc1F)C2c1ccccc1 (configuration not stated)	n	n	n	n	n	n
O=C(COc1ccc2ccccc2c1)Nc1cccc(C(=O)Nc2ccccc2C(=O)O)c1	n	28µM	n	n	n	n
O=C(Cc1ccc(S(=O)(=O)N2CCCC2)s1)N1CCOCC1	n	u	n	45µM	u	n
CCC/C=C1/CCCOC(C(=O)NCCOC)(C(F)(F)F)C1 (configuration not stated)	n	x	n	x	u	x
Cc1csc(NC(=O)CSc2nc(C(C)C)nc3ccccc23)n1	n	n	n	n	n	n
Cc1c(O)ccc2c(CN3CCN(Cc4ccccc4)CC3)cc(=O)oc12	n	n	n	n	n	n
SMILES	POLK inh	POLH inh	FEN1 inhibitor	Pol beta inh	POLI inh	PGK inhibitor
[O][C@H]1[C@@H](O)[C@@H](CO)O[C@@H](O[C@@H]2[C@@H]3OC[C@H]2O[C@H](O[C@@H]2[C@@H](O)[C@H](C[C@@H]4[C@@H]5OC[C@H]4O[CH][C@@H]5O)O[C@H](CO)[C@@H]2OS(=O)(=O)O)[C@@H]3OS(=O)(=O)O)[C@@H]1O	32µM	x	x	x	x	x
COc1ccc(CNC(=O)COC(=O)c2cc(-c3ccco3)nc3ccccc23)cc1	x	x	x	7.08µM	x	x
O=C(Nc1ccc2c(c1)nc1n2CCSC1)c1ccco1	n	u	n	11µM	32µM	n
O=C(NC1CC1)c1ccc2nc(-c3ccco3)c(-c3ccco3)nc2c1	22.4µM	x	11.2µM	x	10µM	x
C[n+]1ccnc2ccccc21	n	x	n	x	n	x
Cc1ccc(NC(=O)Cn2c(=O)oc3ccccc32)cc1Cl	n	n	n	40µM	n	n
Clc1ccccc1-c1nc(NCc2cccs2)c2ccccc2n1	32µM	x	x	x	x	x
CN1CCC(N2CCN(c3cccc(C(F)(F)F)c3)CC2)CC1	n	n	n	n	35µM	x
Nc1cccc(/C=C/c2ccnc3ccccc23)c1	n	x	n	x	n	x
O=C(Nc1ccc(S(=O)(=O)Nc2ncccn2)cc1)c1cccc(Cl)c1	n	n	n	n	n	n
COc1ccc(CNC(=O)CSc2nc(-c3ccccc3)cc(-c3cccs3)c2C#N)cc1	n	n	n	n	n	n
COc1cccc(C(=O)Nc2ccc(-c3nc4ccccc4s3)cc2Cl)c1	n	x	n	n	n	x
Cc1ccccc1N1CC(C(=O)Nc2nnc(SCC(=O)Nc3nccs3)s2)CC1=O (configuration not stated)	n	u	n	50µM	u	n
COc1ccc(N(C(=O)Cc2cccs2)C2C=CS(=O)(=O)C2)cc1 (configuration not stated)	n	u	n	16µM	u	n
CCN(CC)C(=O)c1c[nH]c2ccc(S(=O)(=O)Nc3cc(C)cc(C)c3)cc2c1=O	n	u	n	n	n	n
COC(=O)C(Cc1c[nH]c2ccccc12)NC(=O)c1cc(-c2ccc(OC)c(OC)c2)oc1C (configuration not stated)	n	u	79µM	n	u	n
O=S1(=O)CCC(n2ncc3c2/C(=C/c2ccccc2)CC3)C1 (configuration not stated)	n	n	n	n	n	n
COc1ccc(C(=O)NCC(=O)OCC(=O)Nc2ncc(Cl)cc2Cl)cc1[N+](=O)[O-]	n	50µM	n	x	n	n
Nc1cccc2[nH]c(C(F)(F)F)nc12	u	79µM	56µM	u	40µM	n
Cc1cc(C)cc(NC(=O)C(CC(C)C)NC(=O)C2CCCCC2)c1 (configuration not stated)	n	n	n	n	n	n
COc1ccc(C2CC(c3cccs3)=NN2C(=O)CSc2nc3c(cnn3-c3ccccc3)c(=O)[nH]2)cc1 (configuration not stated)	n	n	n	n	n	n
Cn1c(=O)c2[nH]c(SCCN3CCOCC3)nc2n(C)c1=S	n	n	n	x	18µM	n
CCCCCCCCCCCCCCCC[n+]1ccc(CC(O)c2c(C)[nH]c3ccccc23)c2ccccc21 (configuration not stated)	n	x	50.1µM	x	n	x
CC1=Nc2ccccc2/C1=C/c1ccc(N(C)C)cc1	n	x	n	x	n	x
Cc1ccc2nc(NC(=O)CSc3nccn3Cc3ccc(Cl)cc3)sc2c1	n	n	n	n	n	n
CC(=O)Nc1cccc(-c2nc3ccccc3[nH]2)c1	n	n	n	n	n	n
